In general, residual activity refers to the signal under treatment as a percentage of the control signal.

The values that follow come from ChEMBL document CHEMBL2218924, “A broad activity screen in support of a chemogenomic map for kinase signalling research and drug discovery” (Biochem J, 2013).

The target in experiment [1] is T1, CDK9/cyclin T1 (Homo sapiens) (UniProt O60563+P50750). The settings on record: at 1 µM.
In experiment [2] the target is T1, CDK9/cyclin T1 (Homo sapiens). The note with it: at 10 µM.
The target of experiment [3] is T2, Serine/threonine-protein kinase Chk1 (Homo sapiens) (UniProt O14757).
T2 sequence (whole entry): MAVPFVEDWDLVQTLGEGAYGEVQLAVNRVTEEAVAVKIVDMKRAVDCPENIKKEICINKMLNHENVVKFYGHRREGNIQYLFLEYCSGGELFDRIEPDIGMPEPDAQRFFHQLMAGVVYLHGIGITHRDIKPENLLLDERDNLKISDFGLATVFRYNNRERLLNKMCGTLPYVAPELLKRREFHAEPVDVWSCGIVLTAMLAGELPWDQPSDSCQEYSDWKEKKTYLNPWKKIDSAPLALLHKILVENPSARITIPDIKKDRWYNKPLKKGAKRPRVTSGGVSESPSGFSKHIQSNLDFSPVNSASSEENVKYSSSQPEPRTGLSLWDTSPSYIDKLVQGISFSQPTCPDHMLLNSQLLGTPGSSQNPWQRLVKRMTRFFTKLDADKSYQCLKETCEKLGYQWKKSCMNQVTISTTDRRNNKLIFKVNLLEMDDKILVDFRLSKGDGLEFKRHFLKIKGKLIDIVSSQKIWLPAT
The note with it: at 1 µM.

Experiment [4] has as its target T2, Serine/threonine-protein kinase Chk1 (Homo sapiens). The settings on record: at 10 µM.
In experiment [5] the target is Serine/threonine-protein kinase Chk2 (Homo sapiens) (UniProt O96017). The note with it: at 1 µM.
Experiment [6] shares this target. The note with it: at 10 µM.
Experiment [7] concerns the target Casein kinase I isoform gamma-1 (Homo sapiens) (UniProt Q9HCP0). The settings on record: at 1 µM.
For experiment [8] the target is unchanged. The note with it: at 10 µM.
Experiment [9] concerns the target Casein kinase I isoform delta (Homo sapiens) (UniProt P48730). The settings on record: at 1 µM.
Experiment [10] has the same target. The settings on record: at 10 µM.
Experiment [11] concerns the target T3, Casein kinase II (Homo sapiens) (UniProt P67870+P68400+P19784). The note with it: at 1 µM.
Experiment [12] addresses T3, Casein kinase II (Homo sapiens). The settings on record: at 10 µM.
In experiment [13] the target is Casein kinase II subunit alpha' (Homo sapiens) (UniProt P19784). The note with it: at 1 µM.
The target is the same in experiment [14]. The note with it: at 10 µM.
The target of experiment [15] is Dual specificity protein kinase CLK2 (Homo sapiens) (UniProt P49760). The note with it: at 1 µM.
Experiment [16] has the same target. The note with it: at 10 µM.
In experiment [17] the target is Dual specificity protein kinase CLK3 (Homo sapiens) (UniProt P49761). The settings on record: at 1 µM.
Experiment [18] shares this target. The note with it: at 10 µM.
The target of experiment [19] is Tyrosine-protein kinase CSK (Homo sapiens) (UniProt P41240). The settings on record: at 1 µM.
For experiment [20] the target is unchanged. The settings on record: at 10 µM.

Sequence of Casein kinase I isoform gamma-1 (Homo sapiens) (Q9HCP0 whole entry, looked up, canonical isoform): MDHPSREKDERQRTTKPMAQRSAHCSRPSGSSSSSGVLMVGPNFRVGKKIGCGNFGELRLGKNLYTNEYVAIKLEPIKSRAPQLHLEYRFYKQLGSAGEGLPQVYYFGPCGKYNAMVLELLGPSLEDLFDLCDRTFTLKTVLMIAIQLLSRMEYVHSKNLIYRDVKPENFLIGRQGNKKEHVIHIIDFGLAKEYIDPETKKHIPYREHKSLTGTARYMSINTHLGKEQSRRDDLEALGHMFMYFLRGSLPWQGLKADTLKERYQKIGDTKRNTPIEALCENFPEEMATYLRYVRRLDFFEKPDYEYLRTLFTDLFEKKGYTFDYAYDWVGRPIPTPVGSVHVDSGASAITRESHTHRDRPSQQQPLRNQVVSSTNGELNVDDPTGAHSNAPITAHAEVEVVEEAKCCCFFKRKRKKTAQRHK
Sequence of Casein kinase II subunit alpha' (Homo sapiens) (P19784 whole entry, looked up): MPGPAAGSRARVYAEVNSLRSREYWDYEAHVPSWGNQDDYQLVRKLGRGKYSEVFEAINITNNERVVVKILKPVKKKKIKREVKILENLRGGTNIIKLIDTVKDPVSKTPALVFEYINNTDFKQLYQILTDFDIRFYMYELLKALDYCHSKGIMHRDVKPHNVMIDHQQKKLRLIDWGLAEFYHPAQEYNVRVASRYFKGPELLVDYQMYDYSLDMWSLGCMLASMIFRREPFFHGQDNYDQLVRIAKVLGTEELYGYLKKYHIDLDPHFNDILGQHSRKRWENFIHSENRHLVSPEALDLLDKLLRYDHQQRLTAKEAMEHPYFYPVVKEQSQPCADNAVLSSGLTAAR
T3 sequence (P19784 whole entry, looked up): as above
T3 sequence (P67870 whole entry, looked up): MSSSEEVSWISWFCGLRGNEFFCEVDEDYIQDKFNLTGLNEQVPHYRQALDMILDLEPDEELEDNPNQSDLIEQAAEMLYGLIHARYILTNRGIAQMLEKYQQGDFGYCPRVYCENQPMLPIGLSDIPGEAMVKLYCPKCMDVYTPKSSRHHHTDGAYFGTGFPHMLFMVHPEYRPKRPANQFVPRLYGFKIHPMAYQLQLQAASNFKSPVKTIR
T3 sequence (P68400 whole entry, looked up): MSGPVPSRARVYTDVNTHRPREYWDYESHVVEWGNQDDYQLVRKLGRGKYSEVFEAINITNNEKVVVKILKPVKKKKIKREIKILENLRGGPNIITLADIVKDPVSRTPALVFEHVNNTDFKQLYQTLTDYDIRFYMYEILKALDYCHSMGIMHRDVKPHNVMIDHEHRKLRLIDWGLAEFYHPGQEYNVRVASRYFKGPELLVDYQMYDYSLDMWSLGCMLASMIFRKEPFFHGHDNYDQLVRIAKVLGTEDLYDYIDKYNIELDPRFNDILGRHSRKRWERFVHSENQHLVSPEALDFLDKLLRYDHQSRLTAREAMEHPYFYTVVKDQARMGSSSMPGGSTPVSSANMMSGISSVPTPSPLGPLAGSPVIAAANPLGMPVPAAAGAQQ
Sequence of Dual specificity protein kinase CLK2 (Homo sapiens) (P49760 whole entry, looked up): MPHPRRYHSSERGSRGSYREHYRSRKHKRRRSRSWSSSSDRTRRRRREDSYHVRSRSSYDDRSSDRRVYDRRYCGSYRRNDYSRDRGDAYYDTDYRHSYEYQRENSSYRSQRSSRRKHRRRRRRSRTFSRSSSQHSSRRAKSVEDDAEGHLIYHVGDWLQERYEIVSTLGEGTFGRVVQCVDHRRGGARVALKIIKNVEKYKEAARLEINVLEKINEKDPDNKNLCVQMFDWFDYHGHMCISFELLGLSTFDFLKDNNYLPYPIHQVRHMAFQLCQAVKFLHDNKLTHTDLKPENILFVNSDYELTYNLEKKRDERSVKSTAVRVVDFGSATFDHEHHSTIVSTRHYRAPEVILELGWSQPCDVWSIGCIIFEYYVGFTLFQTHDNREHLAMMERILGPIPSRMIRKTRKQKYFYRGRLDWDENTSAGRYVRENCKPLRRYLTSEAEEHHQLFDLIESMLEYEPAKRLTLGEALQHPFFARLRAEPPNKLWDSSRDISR
Sequence of Dual specificity protein kinase CLK3 (Homo sapiens) (P49761 whole entry, looked up): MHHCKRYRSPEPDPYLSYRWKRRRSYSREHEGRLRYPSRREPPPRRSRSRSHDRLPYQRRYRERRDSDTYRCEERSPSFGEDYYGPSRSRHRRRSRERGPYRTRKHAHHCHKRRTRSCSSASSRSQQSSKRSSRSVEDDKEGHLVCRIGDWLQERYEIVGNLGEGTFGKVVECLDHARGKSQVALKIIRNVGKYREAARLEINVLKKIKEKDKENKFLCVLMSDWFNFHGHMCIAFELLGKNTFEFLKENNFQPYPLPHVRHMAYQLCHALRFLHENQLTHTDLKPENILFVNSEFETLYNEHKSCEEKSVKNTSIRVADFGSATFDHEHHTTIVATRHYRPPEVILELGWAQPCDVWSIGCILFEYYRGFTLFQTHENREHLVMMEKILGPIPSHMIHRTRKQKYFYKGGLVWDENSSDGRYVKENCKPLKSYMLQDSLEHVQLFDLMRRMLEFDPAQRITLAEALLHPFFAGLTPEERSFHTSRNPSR
Sequence of Serine/threonine-protein kinase Chk2 (Homo sapiens) (O96017 whole entry): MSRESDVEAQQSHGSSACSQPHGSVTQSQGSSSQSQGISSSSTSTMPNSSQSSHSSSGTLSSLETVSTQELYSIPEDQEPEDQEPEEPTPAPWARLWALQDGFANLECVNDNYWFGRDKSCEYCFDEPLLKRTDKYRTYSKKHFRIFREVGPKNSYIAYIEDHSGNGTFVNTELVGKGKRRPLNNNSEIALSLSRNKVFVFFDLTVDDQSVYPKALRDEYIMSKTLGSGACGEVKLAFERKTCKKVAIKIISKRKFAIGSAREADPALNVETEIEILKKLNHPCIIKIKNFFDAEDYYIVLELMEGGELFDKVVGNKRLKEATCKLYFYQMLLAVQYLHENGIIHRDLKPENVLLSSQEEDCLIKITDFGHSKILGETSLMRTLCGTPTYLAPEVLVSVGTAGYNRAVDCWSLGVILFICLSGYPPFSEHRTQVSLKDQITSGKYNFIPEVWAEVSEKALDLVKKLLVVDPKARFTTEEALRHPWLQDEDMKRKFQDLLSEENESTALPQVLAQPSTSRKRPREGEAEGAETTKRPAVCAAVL
Sequence of Tyrosine-protein kinase CSK (Homo sapiens) (P41240 2-450 limits assumed): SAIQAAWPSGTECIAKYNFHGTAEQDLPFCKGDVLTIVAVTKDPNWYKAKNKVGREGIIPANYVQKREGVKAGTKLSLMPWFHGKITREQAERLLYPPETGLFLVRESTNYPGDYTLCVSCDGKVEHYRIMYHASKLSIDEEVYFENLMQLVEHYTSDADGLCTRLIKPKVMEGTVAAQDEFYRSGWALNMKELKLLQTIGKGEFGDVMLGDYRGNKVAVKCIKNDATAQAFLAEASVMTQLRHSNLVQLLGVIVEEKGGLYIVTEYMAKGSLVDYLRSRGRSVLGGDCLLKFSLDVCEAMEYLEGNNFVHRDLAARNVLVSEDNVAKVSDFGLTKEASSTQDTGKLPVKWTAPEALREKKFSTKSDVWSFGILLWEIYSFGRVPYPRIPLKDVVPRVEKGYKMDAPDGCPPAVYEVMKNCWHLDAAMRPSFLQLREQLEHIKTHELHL
Sequence of Casein kinase I isoform delta (Homo sapiens) (P48730 whole entry, looked up, canonical isoform): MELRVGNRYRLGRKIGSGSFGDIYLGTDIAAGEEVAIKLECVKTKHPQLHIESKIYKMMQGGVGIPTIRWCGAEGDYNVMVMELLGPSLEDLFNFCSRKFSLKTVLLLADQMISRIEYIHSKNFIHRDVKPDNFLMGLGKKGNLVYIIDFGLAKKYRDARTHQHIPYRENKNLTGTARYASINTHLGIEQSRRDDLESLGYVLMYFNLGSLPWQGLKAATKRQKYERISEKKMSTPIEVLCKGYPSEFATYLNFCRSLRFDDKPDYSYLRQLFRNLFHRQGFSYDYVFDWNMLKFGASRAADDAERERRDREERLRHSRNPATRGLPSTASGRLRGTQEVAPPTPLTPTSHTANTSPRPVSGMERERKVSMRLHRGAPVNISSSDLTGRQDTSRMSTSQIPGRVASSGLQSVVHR

For the molecule `O=C1Nc2cc(Br)ccc2/C1=C1/Nc2ccccc2/C1=N\O`, the residual activity came to 32% in experiment [1]; 42% in [2]; 45% in [3]; 19% in [4]; 18% in experiment [5]; 3% in experiment [6]. Besides, the residual activity in experiment [7] was 64%; in [8], 73%; in experiment [9], 51%; in experiment [10], 17%; in [11], 94%; in experiment [12], 86%. Moreover, the residual activity turned out to be 94% in experiment [13]; 57% in experiment [14]; 92% in experiment [15]; 74% in [16]; 79% in [17]; 54% in experiment [18]. Moreover, the residual activity in experiment [19] came out at 94%; in experiment [20], 89%.

For `Oc1ccc(-c2nc(-c3ccc(F)cc3)c(-c3ccncc3)[nH]2)cc1`, the residual activity came out at 94% in [1]; 65% in [2]; 103% in experiment [3]; 92% in experiment [4]; 89% in experiment [5]; 68% in experiment [6]. Besides, the residual activity in [7] is 82%; in experiment [8], 59%; in [9] it was 7%; in [10], -1%; in [11] it was 107%; in experiment [12] it was 107%. Moreover, the residual activity in experiment [13] stood at 122%; in experiment [14], 97%; in [15] it was 123%; in experiment [16] it was 104%; in [17], 94%; in experiment [18] it was 90%. For the same molecule, the results for the residual activity in experiment [19] and in experiment [20] were 126% and 104%, respectively.

Regarding `CC(=O)c1ccc(N2CCOCC2)cc1O`, the residual activity in experiment [1] turned out to be 85%; in experiment [2], 74%; in [3], 96%; in experiment [4] it was 93%; in [5] it was 94%; in [6] it was 91%. Further, the residual activity in experiment [7] amounted to 97%; in [8] it was 97%; in experiment [9] it was 89%; in experiment [10], 94%; in [11] it was 81%; in experiment [12] it was 108%. Moreover, the residual activity in [14] came out at 93%; in experiment [16] it was 101%; in experiment [18] it was 91%.

As for `CO[C@@H]1[C@H](N(C)C(=O)c2ccccc2)C[C@H]2O[C@]1(C)n1c3ccccc3c3c4c(c5c6ccccc6n2c5c31)C(=O)NC4`, the residual activity in experiment [1] worked out at 70%; in experiment [2] it was 58%; in [3] it was 59%; in experiment [4], 65%; in experiment [5], 79%; in experiment [6] it was 54%. Also, the residual activity in experiment [7] worked out at 66%; in experiment [8] it was 49%; in [9], 80%; in experiment [10] it was 69%; in experiment [11], 73%; in [12], 97%. Also, the residual activity was determined as 117% in experiment [13]; 102% in experiment [14]; 17% in experiment [15]; 9% in [16]; 4% in experiment [18]; 82% in experiment [19]. The residual activity in experiment [20] amounted to 78%.

Consider `c1ccc2c(-c3ccncc3)c[nH]c2c1`, for which the residual activity in experiment [1] was 67%; in experiment [2], 20%; in [3] it was 89%; in experiment [4], 80%; in experiment [5] it was 86%; in experiment [6], 100%. The residual activity in experiment [7] was 96%; in experiment [8] it was 95%; in experiment [9], 85%; in experiment [10] it was 81%; in experiment [11], 78%; in [12] it was 95%. In addition, the residual activity worked out at 90% in experiment [14]; 112% in [15]; 85% in experiment [16]; 87% in [17]; 108% in experiment [18].

`C[C@@H](N)[C@H]1CC[C@H](C(=O)Nc2ccncc2)CC1`: the residual activity turned out to be 97% in experiment [1]; 57% in experiment [2]; 107% in experiment [3]; 104% in experiment [4]; 103% in experiment [5]; 97% in [6]. The residual activity in experiment [7] was determined as 102%; in [8], 99%; in [9], 103%; in [10], 110%; in [12], 87%; in experiment [13], 93%. For the same molecule, the residual activity in [15] was determined as 97%; in experiment [16], 66%; in experiment [17], 99%; in experiment [18], 90%; in [19], 106%; in experiment [20], 93%.

With `O=Nc1c(-c2c(O)[nH]c3ccccc23)[nH]c2ccccc12`, the residual activity was found to be 26% in [1]; 11% in experiment [2]; 65% in experiment [3]; 30% in experiment [4]; 13% in experiment [5]; 2% in [6]. Moreover, the residual activity in [7] is 57%; in experiment [8], 19%; in [9], 14%; in experiment [10], 4%; in experiment [11], 112%; in experiment [12], 78%. Moreover, the residual activity in experiment [13] amounted to 102%; in experiment [14], 58%; in experiment [15], 14%; in experiment [16], 4%; in [17], 79%; in [18] it was 54%. Also, the residual activity stood at 101% in experiment [19] and 78% in [20].

For `N#CC(C#N)=C(N)/C(C#N)=C/c1ccc(O)cc1`, the residual activity came out at 86% in [2]; 90% in [3]; 96% in experiment [4]; 88% in experiment [5]; 85% in experiment [6]; 83% in experiment [7]. In addition, the residual activity in experiment [8] turned out to be 99%; in experiment [9], 82%; in experiment [10] it was 54%; in experiment [11] it was 91%; in experiment [12], 85%; in [13] it was 120%. Further, the residual activity in [14] came out at 86%; in [17], 87%; in experiment [18], 126%.

In the case of `Cn1cc(/C=C2\C(=O)Nc3ccc(S(N)(=O)=O)cc32)c2ccccc21`, the residual activity in experiment [1] stood at 62%; in experiment [2] it was 55%; in experiment [3], 16%; in experiment [4], 7%; in [5] it was 4%; in experiment [6], 1%. In addition, the residual activity in experiment [7] was found to be 88%; in experiment [8] it was 52%; in experiment [9], 93%; in experiment [10], 59%; in [11] it was 79%; in [12], 111%. Moreover, the residual activity was 124% in experiment [13]; 80% in experiment [14]; 35% in experiment [15]; 14% in [16]; 45% in experiment [17]; -3% in experiment [18]. Moreover, the residual activity in [19] was 114%; in experiment [20], 92%.

With `Cc1cc2ncc(-c3ccccc3)nc2cc1C`, the residual activity in [1] came to 105%; in experiment [2] it was 85%; in experiment [3], 94%; in experiment [4], 92%; in experiment [5], 84%; in [6] it was 89%. The residual activity in experiment [7] is 93%; in experiment [8] it was 87%; in experiment [9], 87%; in experiment [10], 55%; in [16] it was 98%; in experiment [17], 98%. Further, in experiment [18], the residual activity turned out to be 96%.

`COc1cc2ncnc(Nc3ccc(O)c(Br)c3)c2cc1OC`: the residual activity turned out to be 91% in experiment [1]; 41% in experiment [2]; 80% in [3]; 70% in experiment [4]; 46% in experiment [5]; 11% in experiment [6]. For the same molecule, the residual activity in experiment [7] was found to be 90%; in [8], 41%; in [9], 81%; in experiment [10], 38%; in [11], 58%; in experiment [12], 44%. The residual activity in experiment [13] was 97%; in experiment [14], 38%; in experiment [15] it was 80%; in [16], 30%; in experiment [17] it was 82%; in experiment [18], 118%. Moreover, the residual activity in experiment [19] was 90%; in experiment [20], 76%.

On to `O=C1Nc2ccc(Br)cc2/C1=C\c1cc2c([nH]1)CCCC2`, for which the residual activity in [1] is 104%; in [2], 97%; in experiment [3], 78%; in experiment [4], 81%; in experiment [5], 44%; in [6], 42%. In addition, the residual activity was determined as 77% in [11]; 117% in [12]; 120% in experiment [13]; 106% in experiment [15]; 101% in experiment [16]; 53% in experiment [18]. The residual activity was 118% in experiment [19] and 102% in [20].

As for `Cc1cc(Nc2nc(-c3ccccc3)nc3ccccc23)n[nH]1`, the residual activity in [1] amounted to 76%; in experiment [2], 29%; in [3], 54%; in experiment [4], 16%; in experiment [5], 22%; in experiment [6] it was 2%. The residual activity in experiment [8] is 28%; in [9], 96%; in experiment [10], 51%; in experiment [11], 43%; in [12] it was -2%; in [13], 21%. The residual activity was -2% in [14]; 10% in experiment [15]; 8% in [16]; 53% in experiment [17]; 15% in experiment [18]; 102% in [19].
